In PubChem BioAssay (NCATS):
Inconclusive results are not listed. Active and inactive are the calls of the source. Calls come from the whole dose curve; as a rule, active = well fitted curve in the direction sought with a large enough effect; inconclusive = small, poorly fitted or top-dose-only effect, or another doubt; inactive = no such curve, though single readings can be large; an effect the other way counts as inactive or inconclusive.

Columns and labels:
[1] = target: Glutathione peroxidase 1 (Homo sapiens) (UniProt P07203); assay: Primary qHTS Assay for Inhibitors of Recombinant Selenoprotein Glutathione Peroxidase 1 (GPX1) (AID 1845191); conditions: recombinant GPX1, GR-coupled NADPH fluorescence, 15 min; series mostly up to 48.8 µM; note: nearly all actives have a fitted effect of over 65% in size
Sequence of Glutathione peroxidase 1 (Homo sapiens) (P07203 whole entry, looked up): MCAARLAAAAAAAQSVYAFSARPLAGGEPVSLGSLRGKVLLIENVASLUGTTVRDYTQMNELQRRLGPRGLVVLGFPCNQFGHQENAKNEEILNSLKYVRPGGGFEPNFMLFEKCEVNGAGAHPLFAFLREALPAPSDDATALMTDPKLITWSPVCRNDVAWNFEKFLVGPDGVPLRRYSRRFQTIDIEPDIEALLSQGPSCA
In short: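 10 nM GPX1 + cpd, 30 min RT; start w/ 1 mM GSH, 0.5 mM cumene hydroperoxide, 0.5 mM NADPH, 100 nM GR, 0.01% BSA; buffer 50 mM Tris-HCl pH 7.5, 2 mM EDTA, 150 mM NaCl; Fl 340/450, 0 & 15 min.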

[2] = target: Phospholipid hydroperoxide glutathione peroxidase GPX4 (Homo sapiens) (UniProt P36969); assay: Primary qHTS Assay for Inhibitors of Recombinant Selenoprotein Glutathione Peroxidase 4 (GPX4) (AID 1845192); conditions: recombinant GPX4, GR-coupled NADPH fluorescence, 15 min; series mostly up to 50 µM; note: nearly all actives have a fitted effect of over 65% in size
Sequence of Phospholipid hydroperoxide glutathione peroxidase GPX4 (Homo sapiens) (P36969 whole entry, looked up): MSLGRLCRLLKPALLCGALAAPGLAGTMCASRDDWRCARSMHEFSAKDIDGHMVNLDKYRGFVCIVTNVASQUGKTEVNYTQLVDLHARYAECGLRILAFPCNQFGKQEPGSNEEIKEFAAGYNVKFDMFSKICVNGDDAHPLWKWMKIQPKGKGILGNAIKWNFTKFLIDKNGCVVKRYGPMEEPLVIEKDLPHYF
In short: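 NADPH consumption, followed by fluorescence at 340/450 nm between 0 and 15 min, reports GPX4 activity via coupled glutathione reductase (100 nM). Enzyme 200 nM was pre-exposed to compound 30 min; 0.5 mM cumene hydroperoxide and 1 mM GSH served as substrates.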

[3] = target: Luciferin 4-monooxygenase (Photinus pyralis) (UniProt P08659); assay: Primary firefly luciferase (FLuc) qHTS assay for identification of artifact compounds. (AID 1845220); conditions: purified firefly luciferase, luminescence, 5 min; series mostly up to 54.1 µM; note: nearly all actives have a fitted effect of over 60% in size
In short: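 Cell-free, 1536-well qHTS. Buffer pH 7.6 with 0.01% Tween-20 and 0.05% BSA; 10 uM D-luciferin, 10 uM ATP; 10 nM P. pyralis luciferase; luminescence after 5 min.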

[4] = system: Nanoluciferase (engineered Oplophorus gracilirostris luciferase); assay: Primary Nanoluciferase (NLuc) qHTS assay for identification of artifact compounds. (AID 1845222); conditions: NLuc-conditioned medium, Nano-Glo luminescence, 5 min; series mostly up to 54.1 µM
In short: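 Compounds are pinned into diluted (1:55) conditioned medium of NLuc-expressing S16 cells and held 15 min at room temperature protected from light. Nano-Glo substrate follows, and luminescence is read 5 min later.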

[5] = Primary redox qHTS assay for identification of artifact compounds. (AID 1845223); conditions: Amplex Red/HRP redox cycling with DTT, fluorescence; series mostly up to 53.8 µM
In short: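 Amplex Red (25 uM) and HRP (250 mU/mL) in HBSS, with compounds for 15 min, then 250 uM DTT for 30 min, room temperature, dark. Fluorescence 525/598 nm read; normalized to DMSO and 10 uM DA3003; Hill fit.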

Measured: Potency

CC(C)c1ccc2c(c1)C(=O)CC1[C@@](C)(C(=O)O)CCC[C@]21C (stereo not given in full)
inactive: all assays above

CC(=O)C=C=C1C(C)(C)CC(O[C@@H]2O[C@H](CO)[C@@H](O)[C@H](O)[C@H]2O)CC1(C)O (stereo not given in full)
inactive: all assays above

C=C1CCC2C(C)(C)CCC[C@]2(C)[C@H]1C/C=C(\CO)C(=O)C(=O)O (stereo not given in full)
inactive: all assays above

C[C@@H]1[C@H]2[C@H](O[C@@H]3O[C@H](CO)[C@@H](O)[C@H](O)[C@H]3O)OC=C(C(=O)O)[C@H]2C[C@@H]1O
inactive: all assays above

CC(C)C(CO)Nc1nc(Nc2cc(N)cc(Cl)c2)c2ncn(C(C)C)c2n1 (stereo not given)
inactive: all assays above

COc1cc(O)cc(/C=C/c2ccc(O[C@@H]3O[C@H](CO)[C@@H](O)[C@H](O)[C@H]3O)cc2)c1
inactive: all assays above

Cc1cc(NC(=O)Nc2ccc(F)c(F)c2)n(-c2ccccc2)n1
inactive: all assays above

Cc1cc(C)cc(C(=O)NOCCCCCC(=O)NO)c1
inactive: all assays above

CC(C)(O)CC(CO)NC(=O)CC(O)CC(=O)Cc1ccccc1 (stereo not given)
inactive: all assays above

CCC1C(=O)OC23C=C[C@@H]4C(C(=O)O)=CO[C@H](O[C@@H]12)[C@@H]43 (stereo not given in full)
inactive: all assays above

CC1=CC(=O)C(=C(C)C)CC2C1CCC2(C)O (stereo not given)
inactive: all assays above

Nc1ccc(-c2cccc3c(=O)cc(N4CCOCC4)oc23)cc1
inactive: all assays above

COC(=O)Cc1cc2c(c([N+](=O)[O-])c1)N(C(=O)CC[C@H](N)C(=O)O)CC2
inactive: all assays above

COc1ccc([C@@]2(O)c3c(ccc4c3OC(C)(CCC=C(C)C)C=C4)NC(=O)[C@@H]2OC)cc1 (stereo not given in full)
inactive: all assays above

CC1C(OC(=O)c2ccccc2)C(O)C2C(C(=O)O)=COC(OC3OC(CO)C(O)C(O)C3O)C12 (stereo not given)
inactive: all assays above

C=C1CN(Cc2ccc(C(=O)Nc3ccccc3N)cc2)C(=O)c2ccccc21
inactive: all assays above

CC(C)c1cccc2c(-c3ccccc3)cc(-c3ccc(-c4ccc(C(=O)O)cc4)[nH]3)nc12
inactive: all assays above

CC1C=CC2CCCCC2C1CCC1CC(O)CC(=O)O1 (stereo not given)
inactive: all assays above
